Screening data: PubChem, several laboratories
p97 ATPase inh: blocks human p97 ATPase activity | P55072 | recombinant p97 ATPase, Kinase-Glo ATP luminescence, 3 h | inhibition, % at 8 µM | actives 0.42% (n = 220,000) | AID 1481; in the data active means inhibition above about 15%;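 further: 0% = DMSO vehicle and 100% = wells lacking enzyme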
G6PDH CS: inhibits Leuconostoc G6PDH, flagging false hits in G6PDH-based assays | Purified L. mesenteroides G6PDH, diaphorase/resazurin coupled fluorescence, 45 min | inhibition, % at 5 µM | actives 0.12% (n = 200,000); in the data active means inhibition above about 50%
SUMO HTRF inh: blocks human SUMOylation mediated by UBC9; HTRF SUMOylation assay, SAE1/SAE2 + UBC9, in vitro; inhibition, % at 35 µM; P63279; actives 0.36% (n = 290,000); in the data active means inhibition above about 50%, passing the limit was not always enough
Target sequence (P63279 whole entry, looked up): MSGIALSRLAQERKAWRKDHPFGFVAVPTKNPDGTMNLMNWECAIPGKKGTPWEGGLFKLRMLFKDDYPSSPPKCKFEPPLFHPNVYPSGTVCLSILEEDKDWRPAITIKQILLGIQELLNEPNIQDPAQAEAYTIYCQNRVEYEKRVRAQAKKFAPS
HDAC3 inhib: human HDAC3 inhibition. recombinant HDAC3, fluorogenic peptide/trypsin coupled, fluorescence. actives 0.15% (n = 320,000). inhibition, % at 8.3 µM; in the data active means inhibition above about 26%, passing the limit was not always enough
Target sequence (O15379 whole entry, looked up): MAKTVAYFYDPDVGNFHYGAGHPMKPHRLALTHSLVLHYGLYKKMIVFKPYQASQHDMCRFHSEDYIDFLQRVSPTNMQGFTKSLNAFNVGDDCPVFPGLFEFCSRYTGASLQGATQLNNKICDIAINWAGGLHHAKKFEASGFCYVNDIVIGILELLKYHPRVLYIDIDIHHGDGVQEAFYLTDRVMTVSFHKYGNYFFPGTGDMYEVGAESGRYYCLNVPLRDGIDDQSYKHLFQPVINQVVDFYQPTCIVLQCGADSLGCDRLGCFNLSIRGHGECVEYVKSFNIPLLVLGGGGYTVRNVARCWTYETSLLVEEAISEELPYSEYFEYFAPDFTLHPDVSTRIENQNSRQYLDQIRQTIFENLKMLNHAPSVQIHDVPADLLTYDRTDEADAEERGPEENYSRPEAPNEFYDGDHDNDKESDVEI
PHOSPHO1 block: PHOSPHO1 (human) inhibition; Q8TCT1; recombinant PHOSPHO1, absorbance phosphatase assay; inhibition, % at 13.3 µM; actives 1.1% (n = 290,000); in the data active means inhibition above about 60%
M18AAP inhibitor: PfM18AAP enzyme inhibition. recombinant PfM18AAP, H-Glu-NHMec fluorogenic cleavage. inhibition, % at 7.35 µM. actives 1.2% (n = 290,000). AID 1822;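 active means inhibition above the campaign mean inhibition over all tested compounds plus 3 SD, cut at about 28% in these data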;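 further: 0% = plate median of test compound wells and 100% = 2 mM ZnCl2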
* hit, by the source's call. In the library only some 2.5% were active in any assay of this set; here they are far more common.

COc1ccc(-c2ccc3c(N)c(C(=O)c4cccc(OC)c4)sc3n2)cc1 was read as p97 ATPase inh 1, G6PDH CS 9, SUMO HTRF inh 14, HDAC3 inhib -3, PHOSPHO1 block 89* and M18AAP inhibitor 3.
`COc1cc(/C=N/Nc2nc(C)cc(C)n2)cc(OC)c1OC` gave SUMO HTRF inh -1, HDAC3 inhib 3 and M18AAP inhibitor 6.
CN(CC(=O)Nc1ccccc1C(F)(F)F)C(=O)Cc1ccc(S(=O)(=O)N2CCOCC2)s1 was read as HDAC3 inhib 3.
For C1CSC2(N1)C1CC3CC2CC(C1)C31NCCS1 (configuration not stated) the results were p97 ATPase inh 0, G6PDH CS 4, SUMO HTRF inh 5, HDAC3 inhib 2, PHOSPHO1 block 61* and M18AAP inhibitor 7.
For Cc1ccc2nc3sc(C(=O)N4CCOCC4)c(N)c3cc2c1 the results were p97 ATPase inh 4, G6PDH CS 2, SUMO HTRF inh 26, HDAC3 inhib -2, PHOSPHO1 block 86* and M18AAP inhibitor 1.
Screening CCOc1ccc(S(=O)(=O)NCCc2ccccn2)cc1 returned HDAC3 inhib 5.
Screening COc1ccc(CNC(=O)CN(c2cc(C)cc(C)c2)S(=O)(=O)c2c(C)[nH]c(=O)[nH]c2=O)cc1 returned SUMO HTRF inh -1, HDAC3 inhib -1, PHOSPHO1 block 64* and M18AAP inhibitor -2.
CCc1noc(C)c1C(=O)N(Cc1ccccc1)c1c(N)n(CCOC)c(=O)[nH]c1=O was read as HDAC3 inhib -8.
For Nc1c(/C=C2/C=CC(=O)C(O)=C2)c(=O)nc2sc(CC(=O)N3CCCCC3)nn12 the results were SUMO HTRF inh 25, HDAC3 inhib 7, PHOSPHO1 block -2 and M18AAP inhibitor 64*.
For O=C(NC(C(=O)N/N=C/c1cc([N+](=O)[O-])ccc1O)c1n[nH]c(=O)c2ccccc12)c1ccccc1 (configuration not stated) the results were SUMO HTRF inh 38, HDAC3 inhib 17, PHOSPHO1 block 22 and M18AAP inhibitor 20.
Screening O=c1c(O[C@@H]2O[C@H](CO)[C@@H](O)[C@H](O)[C@H]2O)c(-c2ccc(O)c(O)c2)oc2cc(O)cc(O)c12 returned p97 ATPase inh 3, G6PDH CS 34, SUMO HTRF inh 6, PHOSPHO1 block 28 and M18AAP inhibitor 68*.
Screening CCOc1ccc(C2C3=C(CCCC3=O)Nc3ccc4ncccc4c32)cc1 (configuration not stated) returned p97 ATPase inh 9, SUMO HTRF inh -8, HDAC3 inhib -7, PHOSPHO1 block 9 and M18AAP inhibitor 6.
Screening CC(OC(=O)c1cccc(S(=O)(=O)N2CCCCC2)c1)C(=O)NC1CCCCC1C (configuration not stated) returned SUMO HTRF inh 10, HDAC3 inhib -2, PHOSPHO1 block 41 and M18AAP inhibitor 0.
`O=C(Nc1ccccc1)Nc1cc(Cl)cc(Cl)c1` gave p97 ATPase inh 3, G6PDH CS 11, SUMO HTRF inh -14, HDAC3 inhib 2, PHOSPHO1 block 0 and M18AAP inhibitor -5.
`C=CCc1cccc(/C=N/NC(=O)CNc2ccccc2)c1O` gave p97 ATPase inh 0, G6PDH CS 4, SUMO HTRF inh 9, HDAC3 inhib -3, PHOSPHO1 block -41 and M18AAP inhibitor 0.
Screening CCOC(=O)N=Nc1c(O)n(CC(=O)OC)c2ccccc12 returned p97 ATPase inh -6, G6PDH CS 5, SUMO HTRF inh 19, HDAC3 inhib -2, PHOSPHO1 block -22 and M18AAP inhibitor -4.
Screening COc1ccc(N=Nc2nc3cc(Br)c(Br)cc3n2C)c(OC)c1 returned p97 ATPase inh 2, G6PDH CS -6, SUMO HTRF inh -10, HDAC3 inhib 0, PHOSPHO1 block 72* and M18AAP inhibitor 8.
For COC(=O)c1cccc(-c2ccc(C(c3c(C)[nH][nH]c3=O)c3c(C)[nH][nH]c3=O)o2)c1 the results were p97 ATPase inh 12, G6PDH CS 30, HDAC3 inhib 0, PHOSPHO1 block -131 and M18AAP inhibitor 12.
`Cc1ccc(-c2ccc(/C=N\NC(=O)C3C(=O)NCC3c3ccccc3)o2)cc1Cl` (configuration not stated) gave p97 ATPase inh -4, G6PDH CS 9, SUMO HTRF inh -20, HDAC3 inhib 14, PHOSPHO1 block 60* and M18AAP inhibitor 1.
For CCOC(=O)N1CCc2c(sc3c2C(=O)NC(c2ccccc2)N3)C1 (configuration not stated) the results were p97 ATPase inh 3, G6PDH CS 14, SUMO HTRF inh 38, HDAC3 inhib 1, PHOSPHO1 block 66* and M18AAP inhibitor 6.
Screening O=C(c1ccc2c(=O)n(C3CCCC3)c(=S)[nH]c2c1)N1CCc2ccccc21 returned p97 ATPase inh 3, G6PDH CS -3, SUMO HTRF inh 19, HDAC3 inhib -3, PHOSPHO1 block 63* and M18AAP inhibitor 3.
Screening Cc1ccc(S(=O)(=O)Nc2ccc(NC(=O)Nc3cccc(C(F)(F)F)c3)cc2)cc1 returned p97 ATPase inh -1, G6PDH CS -12, SUMO HTRF inh -15, HDAC3 inhib 31*, PHOSPHO1 block -1 and M18AAP inhibitor -13.
Screening CC1CC(=O)Nc2ccccc2N1C(=O)Cn1cnc2ccccc2c1=O (configuration not stated) returned HDAC3 inhib 7.
Screening CCC(C)c1ccccc1N1CC(C(=O)N(C)CC(=O)Nc2cccc(F)c2)CC1=O (configuration not stated) returned HDAC3 inhib 1.
Screening CC(NC(=O)c1ccc(S(=O)(=O)Nc2ccccc2Cl)cc1)c1ccncc1 (configuration not stated) returned HDAC3 inhib -8.
For Cc1c(C(=O)OC(C)C(C)C[N+](C)(C)C)oc2ccccc12 (configuration not stated) the results were p97 ATPase inh -2, G6PDH CS 4, SUMO HTRF inh 15, HDAC3 inhib 2, PHOSPHO1 block 87* and M18AAP inhibitor 3.
Screening O=C(O)c1ccc(N2CCCS2(=O)=O)cc1 returned SUMO HTRF inh -3, HDAC3 inhib 1, PHOSPHO1 block 32 and M18AAP inhibitor 3.
CC1(C2CC2)NC(=O)N(CC(=O)N2CCN(c3ccccc3)CC2)C1=O (configuration not stated) was read as HDAC3 inhib 5.
CC1(C)CC(NC(=O)c2ccc(Br)o2)CC(C)(C)N1 was read as SUMO HTRF inh 4, HDAC3 inhib 5, PHOSPHO1 block 39 and M18AAP inhibitor -1.
Screening O=c1[nH]c2ccc(Cl)cc2c(-c2ccccc2)c1N1CCOCC1 returned p97 ATPase inh 1, G6PDH CS -21, SUMO HTRF inh -3, HDAC3 inhib -4, PHOSPHO1 block 70* and M18AAP inhibitor 3.
Screening NC(=S)N/N=C/c1ccc(-c2cc(Cl)ccc2Cl)o1 returned p97 ATPase inh 4, G6PDH CS 4, SUMO HTRF inh 21, HDAC3 inhib 4, PHOSPHO1 block 93* and M18AAP inhibitor -15.
